Inconclusive results are not listed. The source made the active and inactive calls. The call rests on the fitted dose curve; in most records, active means well fitted curve in the direction sought with a large enough effect; inconclusive means small, poorly fitted or top-dose-only effect, or another doubt; inactive means no such curve, though single readings can be large or run the other way.
The compounds below were run against Polyunsaturated fatty acid lipoxygenase ALOX15 (Homo sapiens) (UniProt P16050) (assay: Counterscreen qHTS for inhibitors of human arachidonate 12S-lipoxygenase (ALOX12): ALOX15 Assay). Details: purified ALOX15 enzyme activity; series mostly up to 110 µM.
Chain of Polyunsaturated fatty acid lipoxygenase ALOX15 (Homo sapiens) (P16050 whole entry, looked up): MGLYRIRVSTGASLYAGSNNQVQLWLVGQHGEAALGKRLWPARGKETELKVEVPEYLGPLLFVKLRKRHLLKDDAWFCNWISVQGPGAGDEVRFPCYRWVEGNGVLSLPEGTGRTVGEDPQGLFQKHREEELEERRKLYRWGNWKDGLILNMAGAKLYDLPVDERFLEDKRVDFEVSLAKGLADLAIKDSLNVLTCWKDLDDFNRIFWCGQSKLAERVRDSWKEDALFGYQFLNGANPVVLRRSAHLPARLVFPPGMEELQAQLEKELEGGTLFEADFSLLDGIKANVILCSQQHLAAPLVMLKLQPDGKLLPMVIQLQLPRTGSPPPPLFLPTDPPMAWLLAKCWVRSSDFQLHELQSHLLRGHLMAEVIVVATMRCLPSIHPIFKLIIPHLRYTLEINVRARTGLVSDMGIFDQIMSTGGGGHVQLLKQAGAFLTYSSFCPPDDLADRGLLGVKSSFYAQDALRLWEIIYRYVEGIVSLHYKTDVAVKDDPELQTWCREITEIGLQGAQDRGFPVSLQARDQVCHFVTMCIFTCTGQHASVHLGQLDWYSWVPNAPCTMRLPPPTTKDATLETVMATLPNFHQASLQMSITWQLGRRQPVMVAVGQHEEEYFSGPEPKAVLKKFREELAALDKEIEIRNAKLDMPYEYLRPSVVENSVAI
In short: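 Xylenol orange–ferric complex formation, read as the 573 nm to 405 nm absorbance ratio, tracks product from 50 uM arachidonic acid turned over for 30 min at RT. Enzyme is 40 nM ALOX15, pH 7.5 HEPES buffer, compound-preincubated 15 min.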
With CN1CC(=O)N(C2CCCNCC2)Cc2c1ncnc2N1CCCCC1 (stereo not drawn) the outcome was “inactive”.
O=C1c2ccccc2CN1C1CCN(Cc2ccc(C(F)(F)F)cc2)CC1 was tested, and the outcome was “inactive”.
With COCCNc1nc2c([S+](=O)([O-])c3cc(OC)ccc3OC)nnn2c2ccccc12 the outcome was “inactive”.
In the case of O=c1n(-c2ccc(Cl)cc2)nc2n1CCN([S+](=O)([O-])c1ccccc1)C2, the outcome is reported as “inactive”.
In the case of O=Cc1ccc(-c2ccc(F)cc2)cc1, the outcome is reported as “inactive”.
FC(F)(F)c1ccc(N2C3CCC2CN(Cc2cccc(-c4cccs4)c2)C3)cc1 was tested, and the outcome was “inactive”.
For Cc1ccc(CN2CCC3(Cc4ccccc4CNC3=O)C2)cc1C (stereo not drawn), the outcome was “inactive”.
O=C1NCc2ccccc2CC12CCCN2Cc1cccc(OC(F)(F)F)c1 (stereo not drawn) was tested, and the outcome was “inactive”.
O=C1NCc2ccccc2CC12CCN(Cc1ccc(Cl)o1)C2 (stereo not drawn) was tested, and the outcome was “inactive”.
With Cc1cc(C(=O)NC2CCCC2)c2c(C3CCNCC3)noc2n1 the outcome was “inactive”.
For COc1ccc(N2CC3CCC(C2)N3C(=O)c2ccc3c(c2)OCO3)cc1, the outcome was “inactive”.
CCNc1ncnc2c1CN(C1CCCNCC1)C(=O)CN2C (stereo not drawn) was tested, and the outcome was “inactive”.
NCCC(=O)N1CCCC2(Cc3ccccc3CN2C(=O)c2ccccc2)C1 (stereo not drawn) was tested, and the outcome was “inactive”.
COc1ccccc1CNc1ncnc2c1CN(C1CCCNCC1)C(=O)CN2C (stereo not drawn) was tested, and the outcome was “inactive”.
In the case of O=C1NCc2ccccc2CC12CCN(Cc1ccc(O)cc1)CC2, the outcome is reported as “inactive”.
O=Cc1cccc(-c2cncc(C(=O)O)c2)c1 was tested, and the outcome was “inactive”.
CC(C)CNC(=O)c1cc(C2CC2)nc2onc(C3CCNCC3)c12 was tested, and the outcome was “inactive”.
With Fc1ccc(CN2CC(Oc3ccc4c(c3)OCO4)C2)cc1 the outcome was “inactive”.
With COc1ccc(CC(=O)N2Cc3ccccc3CC23CCCN(C(=O)CCCN)C3)cc1 (stereo not drawn) the outcome was “inactive”.
For CC(C)CN1CCC(c2nc3ccc(F)cc3c(=O)[nH]2)CC1, the outcome was “inactive”.
With O=C(NCc1ccc(Cl)nc1)c1cn2c(n1)CN(C(=O)c1ccccc1)CC2 the outcome was “inactive”.
CNCc1ccc(N2CCCC2)cc1 was tested, and the outcome was “inactive”.
For COC[C@@H]1CCCN1c1ncnc2c1CN(C1CCNC1)C(=O)CN2C (stereo partly drawn), the outcome was “inactive”.
In the case of COc1ccccc1C(=O)N1CCc2nc(C3CC3)nc(-c3ccc(Cl)cc3)c2C1, the outcome is reported as “inactive”.
With O=c1[nH]c(C2CCN(Cc3ccc(-c4cccnc4)cc3)CC2)nc2ccc(F)cc12 the outcome was “inactive”.
With CC(=O)N1CCCN(c2ncnc3c2CN(C2CCNCC2)C(=O)CN3C)CC1 the outcome was “inactive”.
For CCN1CCCC12Cc1ccccc1CN(C(=O)c1ccccc1)C2 (stereo not drawn), the outcome was “inactive”.
For Cc1ccc(CN2CCC3(CC2)Cc2ccccc2CNC3=O)cc1C, the outcome was “inactive”.
In the case of c1ccc2c(c1)CCN2C1CN(Cc2cccc3ccccc23)C1, the outcome is reported as “inactive”.
O=C1NCc2ccccc2CC12CCN(Cc1cnc3ccccc3c1)C2 (stereo not drawn) was tested, and the outcome was “inactive”.
In the case of CCOCCCNc1ncnc2c1CN(C1CCCNC1)C(=O)CN2C (stereo not drawn), the outcome is reported as “inactive”.
With CN1CC(=O)N(C2CCNC2)Cc2c(NCCCN3CCCCC3)ncnc21 (stereo not drawn) the outcome was “inactive”.
For CN1CC(=O)N(C2CCNCC2)Cc2c(NC3CCCCC3O)ncnc21 (stereo not drawn), the outcome was “inactive”.
For O=c1[nH]c(C2CCCN(Cc3ccc(-c4cc(F)cc(F)c4)cc3)C2)nc2ccc(F)cc12 (stereo not drawn), the outcome was “inactive”.
For CCC(=O)N1Cc2ccccc2CC2(CCN(CC3CCNCC3)CC2)C1, the outcome was “inactive”.
CC(=O)Nc1ccc(CN2CCC(c3nc4ccc(C)cc4c(=O)[nH]3)CC2)cc1 was tested, and the outcome was “inactive”.
In the case of CN1CC(=O)N(C2CCCNCC2)Cc2c(NCCc3ccccc3F)ncnc21 (stereo not drawn), the outcome is reported as “inactive”.
For Cc1cc(Cl)ccc1-c1cccc(C=O)c1, the outcome was “inactive”.

— PubChem BioAssay AID1671192 (National Center for Advancing Translational Sciences (NCATS), 2021)
